Drawing on PubChem BioAssay (NCATS), this text covers Potency for 40 compounds.

Results filed as inconclusive are left out. Entries that show only a call come without a potency. Activity calls are given as the source filed them. The call rests on the fitted dose curve; in most records, active means well fitted inhibition curve with a large enough effect; inconclusive means small, poorly fitted or top-dose-only effect; inactive means no such curve, though single readings can be large or run the other way.

The test is described as follows: qHTS assay for measurement of the activity of small molecule inhibitors on Zika virus induced Caspase-3 activity in human iPSC derived neural progenitor cells (hNPCs) (AID 1224857). Further: nearly all actives have a fitted effect of over 65% in size. The note with it: hNPCs ZIKV-induced caspase-3/7, Caspase-Glo luminescence, 6 h; series mostly up to 45.7 µM. The text has this:
National Center for Advancing Translational Sciences [NCATS]
Johns Hopkins University School of Medicine
Increase in the Caspase-3 activity indicates an activation of apoptosis cell death pathway caused by Zika virus infection in certain types of neuronal cells including human neural progenitor cells (hNPCs), astrocytes, and astrocytoma cell line (SNB-19). This cell-based caspase-3 activity assay measures the increased caspase-3 activity in the human iPSC derived neural progenitor cells (hNPCs) after a 6-hour Zika virus infection with a luminescence readout. A decrease in the luminescence signal in this assay by small molecule treatment indicates an inhibitory effect of that small molecule on the Zika virus induced caspase-3 activity that may correlate with its effect on reduction of Zika virus caused cell death.
The medium for hNPCs consists of DMEM/F12, N2 supplement (ThermoFisher, Cat.# 17502048), NEAA (ThermoFisher, Cat. # 11140050), 2 ug/ml heparin, 2 uM cyclopamine, and B27 (ThermoFisher, Cat. # 17504044). A Caspase-Glo 3/7 assay kit (catalog number G8092; Promega, Madison, WI) was used to detect caspase-3 activity induced by Zika virus infection in human cells. The reagent mixture was reconstituted as described in the protocol from the manufacturer. Polystyrene tissue culture treated and PDL coated white plates were obtained from Greiner Bio-One (Monroe, NC). Cells were seeded in 384- or 1536-well assay plates and cultured at 37 C with 5% CO2 for 16 to 20 hours. The typical cell seeding density in the 1536-well plate assay is 350 cells/well in 3 ul medium for hNPCs in tissue culture treated plates. Compounds were added to cells and incubated for one hour before addition of ZIKV solution to cells (2 FFU/cell). After incubation at 37 C with 5% CO2 for 6 hours, the reagent mixture of Caspase-Glo 3/7 assay kit was added to each well, followed by incubation at room temperature for 30 minutes. The luminescence intensity of the assay plates was measured using a ViewLux plate reader (PerkinElmer). Data were normalized by using the cell-containing wells without ZIKV as a negative control (0% induction of caspase 3/7 activity) and wells containing ZIKV infected cells (Caspase-3 activity induced) as a positive control (100% induction of caspase 3 activity). The percentage inhibitions of the increased Caspase-3 activity by small molecule inhibitors were then calculated.
Take `C[C@H](Cc1ccc2c(c1)OC(C(=O)O)(C(=O)O)O2)NC[C@H](O)c1cccc(Cl)c1`: the Potency result was “inactive”. Then `Oc1ccc2c3c1O[C@H]1c4oc5ccccc5c4C[C@@]4(O)C(C2)N(CC2CC2)CCC314` (stereo not given in full), with “inactive”. `C[N+]1(C)CCN(c2ccccc2)CC1`: the Potency result was “inactive”.

Take `CCCN(CCC)[C@H]1CCc2c(F)ccc(O)c2C1`: the Potency entry was “inactive”.

As to `CCN1C[C@@]2(COC)C3[C@@H](OC)C4[C@H]1C3([C@@H]1C[C@@]3(O)[C@H](OC(=O)c5ccccc5)[C@@H]1[C@]4(OC(C)=O)[C@@H](O)[C@@H]3OC)[C@H](OC)C[C@H]2O`, the Potency entry was “inactive”. As to `Cc1o[nH]c(=O)c1CC(N)C(=O)O` (stereo not given), the Potency entry was “inactive”. On to `C[N+]1(C)C2CCC1CC(OC(=O)c1c[nH]c3ccccc13)C2` (stereo not given), for which the Potency entry is “inactive”. For `Nc1ccc(CCN2CCN(c3cccc(C(F)(F)F)c3)CC2)cc1`, the Potency result is “inactive”. Then `CC(C)(C)c1o[nH]c(=O)c1CC(N)C(=O)O` (stereo not given), with “inactive”; and `C#CCN[C@H](C)Cc1ccccc1`, with “inactive”; and `CC(N)[C@H](O)c1ccc(O)c(O)c1` (stereo not given in full), with “inactive”. Consider `CC(C)CC(NP(=O)(O)O[C@@H]1O[C@@H](C)[C@H](O)[C@@H](O)[C@H]1O)C(=O)NC(Cc1c[nH]c2ccccc12)C(=O)O` (stereo not given in full), for which the Potency entry was “inactive”. The entry for `C[N+]1(C)CCOC(O)(c2ccc(-c3ccc(C4(O)C[N+](C)(C)CCO4)cc3)cc2)C1` (stereo not given) is “inactive”; for `O=C1C=CC(=O)C=C1` it is “inactive”; for `CCNC(=O)[C@H]1O[C@@H](n2cnc3c(N)ncnc32)[C@H](O)C1O` (stereo not given in full) it is “inactive”. Then `COc1ccc2c(c1)C13CCCCC1C(C2)N(C)CC3` (stereo not given), with “inactive”; and `NC(=O)c1cc(N2CC2)c([N+](=O)[O-])cc1[N+](=O)[O-]`, with “inactive”; and `CNc1ccc2oc(C[C@H]3O[C@@]4(CC[C@H]3C)O[C@H]([C@H](C)C(=O)c3ccc[nH]3)[C@H](C)C[C@H]4C)nc2c1C(=O)O`, with “inactive”. Then `NC(C(=O)O)c1cc(=O)[nH]o1` (stereo not given), with “inactive”. For `CC(N)Cc1c[nH]c2ccc(O)cc12` (stereo not given), the Potency entry is “inactive”.

As to `Cc1[nH]c2ccc(O)cc2c1CCN`, the Potency result is “inactive”.

For the compound `Cc1cc([C@@H]2CCCN2C)on1`, the Potency entry is “inactive”. In the case of `CCN(CC)c1ncnc2c1ncn2[C@@H]1O[C@H](COP(=O)(O)OP(=O)(O)C(Br)(Br)P(=O)(O)O)[C@@H](O)[C@H]1O`, the Potency entry was “inactive”.

On to `CC(=O)c1c(O)c(C)c(O)c(Cc2c(O)c3c(c(C(=O)/C=C/c4ccccc4)c2O)OC(C)(C)C=C3)c1O`, for which the Potency entry is “inactive”.

In the case of `CCCN(CCC)C1Cc2cc(OC)c(OC)cc2C1`, the Potency result was “inactive”. Turning to `OCc1cnc[nH]1`, the Potency result was “inactive”. For the compound `CCCN1CC[C@@H]2c3cc(O)ccc3CC[C@@H]21`, the Potency entry is “inactive”.

`Oc1ccc2c3c1O[C@H]1c4[nH]c5ccccc5c4C[C@@]4(O)C(C2)N(CC2CC2)CCC314` (stereo not given in full): the Potency result was “inactive”. `CC(C)(C)c1cc(C=C(C#N)C#N)cc(C(C)(C)C)c1O`: the Potency entry is “inactive”. As for `O=[N+]([O-])c1ccc2nc(N3CCNCC3)ccc2c1`, the Potency result was “inactive”.

For `c1ccc2cc(CC3=NCCN3)ccc2c1`, the Potency entry was “inactive”. Turning to `Clc1cc(I)cc(Cl)c1NC1=NCCN1`, the Potency entry was “inactive”. Consider `CC12NC(Cc3ccccc31)c1ccccc12` (stereo not given), for which the Potency result was “inactive”. Then `N[C@@H](Cn1oc(=O)[nH]c1=O)C(=O)O`, with “inactive”; and `NCCc1c[nH]c2ccc(C(N)=O)cc12`, with “inactive”; and `COc1ccc2c(c1O)-c1cccc3c1[C@@H](C2)N(C)CC3`, with “inactive”. Take `CN(C(=O)Cc1ccc(Cl)c(Cl)c1)C(CN1CCCC1)c1cccc(OCC(=O)O)c1` (stereo not given): the Potency entry was “inactive”. The entry for `Cc1c2ccncc2c(C)c2c1[nH]c1ccccc12` is “inactive”. Regarding `C[N+](C)(C)CCOC(=O)CBr`, the Potency result was “inactive”.

For the compound `CC(C)(C)OC(=O)NC1[C@H]2CNC[C@@H]12` (stereo not given in full), the Potency entry is “inactive”.
